An excerpt weighted towards active compounds, which were near 1.1% of everything screened.
MOR-DOR ag = OPRM1-OPRD1 heterodimerization agonism; cells, luminescence; activation, % at 9.3 µM; 340,000 tested, 0.3% active; AID 504326; in the data active = activation above about 18%;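 note: 0% = vehicle-treated cells and 100% = reference agonist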
HTR5A ag = activates human HTR5A in OPRM1-OPRD1 agonist counter-screen; P47898; HTR5A agonist assay, luminescence, cell-based; activation, % at 9.3 µM; 340,000 tested, 0.61% active; in the data active = activation mostly above about 9.5%, no sharp cut-off; inactive = mostly below about 7.6%;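 note: 0% = cells with vehicle only and 100% = reference agonist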
Target sequence (P47898 whole entry, looked up): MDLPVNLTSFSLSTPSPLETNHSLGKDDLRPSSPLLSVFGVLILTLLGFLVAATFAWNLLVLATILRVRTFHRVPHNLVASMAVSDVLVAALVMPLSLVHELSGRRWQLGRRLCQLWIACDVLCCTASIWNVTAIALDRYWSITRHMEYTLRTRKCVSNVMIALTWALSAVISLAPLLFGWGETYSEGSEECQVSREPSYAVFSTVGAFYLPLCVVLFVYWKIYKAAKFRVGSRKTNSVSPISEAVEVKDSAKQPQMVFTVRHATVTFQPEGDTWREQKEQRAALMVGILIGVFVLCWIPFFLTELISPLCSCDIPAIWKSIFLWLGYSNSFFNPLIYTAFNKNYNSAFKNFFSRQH
HTR5A inv ag = HTR5A inverse agonism, opioid heterodimer counter-screen; AID 504634; HTR5A cell line, luminescence; 340,000 tested, 0.083% active; inhibition, % at 9.3 µM; in the data active = inhibition mostly above about 23%, no sharp cut-off; inactive = mostly below about 18%;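 note: 0% = cells with DMSO and 100% = no-cell wells with DMSO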
MOR-DOR inv ag = mu-delta opioid heterodimer inverse agonism | cell-based MOR-DOR heterodimer luminescence | inhibition, % at 9.3 µM | P35372+P41143 | AID 504357 | 340,000 tested, 0.21% active; in the data active = inhibition above about 22%, passing the limit was not always enough;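 note: 0% = cells with DMSO and 100% = wells without cells with DMSO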
* hit, by the source's call.

SMILES	MOR-DOR ag	HTR5A ag	HTR5A inv ag	MOR-DOR inv ag
COc1cc(/C=C/C(=O)O)cc(S(=O)(=O)N2CCc3ccccc32)c1OC	-3.3	-1.1	3.2	16.3
COc1ccc(CC2NCCC3(O)CCCCC23)cc1 (stereo not drawn)	-0.3	-1.1	-28.9	1.9
Cc1occc1-c1nnc(SCC(=O)Nc2ccccc2N2CCCCC2)n1C	2.1	9.8*	-15.5	-11.9
C=CC(=O)Nc1cccc(Nc2nc(N[C@H]3CC[C@H](N(C)C)CC3)nc3c2ncn3C(C)C)c1	35.8*	-2.7	6.8	-195.6
CC(Sc1nnnn1C)C(=O)NC1CCCC1 (stereo not drawn)	-2.0	-2.8	11.3	10.2
Cc1ccc(S(=O)(=O)N2CCC(=O)N(C(COCc3ccc(Cl)cc3Cl)Cc3ccccc3)CC2)cc1 (stereo not drawn)	-0.9	3.0	-4.4	5.0
CCCCC(=O)Nc1sc2c(c1C(=O)OCC)CCC(C=O)=C2Cl	0.9	12.3*	3.8	-5.2
O=C(c1ccc(OC2CCN(Cc3ccc(F)cc3)CC2)cc1)N1CCCC1	-0.3	10.2*	-38.2	1.8
CCOc1ccc(-c2c(C(=O)N/N=C/c3ccc(C)o3)nnn2-c2nonc2N)cc1	-3.2	0.3	0.2	17.2
COc1cc(/C=C/C(=O)OCC(=O)Nc2cc(C)c(C)cc2[N+](=O)[O-])ccc1O	-2.3	11.4*	-35.8	12.2
COc1ccc(C2C3C=CCC(c4cccc(-c5ccc(C)cc5)c4)C3C(=O)N2Cc2ccccc2)cc1Cl (stereo not drawn)	-1.6	5.1	-27.3	9.3
O=C(Nc1ccc(-c2noc(COc3ccccc3Cl)n2)cc1)c1ccco1	2.5	12.2*	-21.1	-10.5
O=C(O)CCC(=O)N1CCN(Cc2ccc3c(c2)OCO3)CC1	-1.6	11.7*	-43.2	7.2
CCOC(=O)c1ccc2c(c1)N(Cc1ccccc1C)C(=O)c1ccccc1S2=O (stereo not drawn)	-1.2	9.5*	-31.9	6.9
COCCN1C=C2C(=O)C(C)(OC(=O)c3cccs3)C(=O)C=C2C=C1CCCC(=O)OC (stereo not drawn)	-0.4	13.9*	2.5	2.4
CN(CCOc1ccc(Cl)cc1)C(=O)c1cccc(S(=O)(=O)N2CCN(Cc3ccccc3)CC2)c1	-0.3	5.5	-4.8	1.1
CN(CCc1ccccc1)C(=O)c1ccc(NC(=O)Cc2cccc(NC(=O)C3CCN(C(=O)C4CCCC4)CC3)c2)cc1	-1.7	6.9	-25.9	7.8
Cc1cc(NC(=S)N(Cc2ccc(Br)cc2)Cc2ccc(C(=O)O)cc2)ccc1Cl	-2.5	12.3*	-33.7	11.4
OCCN(CCO)c1ccc(C(c2ccc(Cl)cc2)c2ccc(N(CCO)CCO)cc2Cl)c(Cl)c1	-0.6	1.4	16.1	3.1
COc1ccc(/C=C2/SC(=S)N(CCC(=O)N3CCN(C)CC3)C2=O)cc1	3.1	13.6*	-19.9	-22.1
Cc1[nH]c(=O)[nH]c(=O)c1S(=O)(=O)Nc1ccc(F)c([N+](=O)[O-])c1	-3.1	0.7	-2.8	14.4
CCN(CC)c1ccc(NC(=O)Nc2cccc(C(C)=O)c2)cc1	0.9	13.0*	-33.9	-3.9
CCn1c(=O)cc(SCC(=O)N2CCN(Cc3ccc4c(c3)OCO4)CC2)c2ccccc21	3.1	-0.6	-3.7	-17.5
CCN1CCN(C(CNS(=O)(=O)c2ccc(Br)cc2)c2cccnc2)CC1 (stereo not drawn)	-2.6	12.5*	8.0	13.9
CC(=O)c1c(C)n(CC(=O)NCc2ccco2)c2ccccc12	0.5	9.8*	9.0	-2.6
SMILES	MOR-DOR ag	HTR5A ag	HTR5A inv ag	MOR-DOR inv ag
c1ccc(CC2CNc3ccccc3CN2)cc1 (stereo not drawn)	-0.6	-1.2	27.4	3.1
COc1cccc(NC(=O)CN(C)C(=O)/C=C/c2cn(-c3ccccc3)nc2-c2ccc(OC)c(OC)c2)c1	0.9	-2.8	6.9	-3.6
COc1cc2c(cc1OC)C(c1ccc(OC)c(OC)c1OC)CC(=O)N2 (stereo not drawn)	-2.1	10.0*	-37.0	9.7
CCn1c(C)cs/c1=N\S(=O)(=O)c1ccccc1	-2.2	6.2	-18.1	12.8
CC(C)Oc1ccc(CNC(=O)Cn2ccc3cc(S(=O)(=O)N4CCCC4)ccc32)cc1	-0.8	8.3*	-31.3	4.2
O=C1NC(c2cccnc2)C(C(=O)c2cccs2)C(O)(C(F)(F)F)N1 (stereo not drawn)	-1.8	-1.1	1.8	10.3
NS(=O)(=O)c1ccc(CCNc2cc(=O)n(Cc3ccc(F)cc3)c(=O)[nH]2)cc1	-1.2	1.7	8.7	6.7
Cc1ccc(-c2c(C(=O)N/N=C/c3cccnc3)nnn2-c2nonc2N)cc1	-1.2	1.0	-5.3	6.1
COc1ccc(-c2csc3ncnc(N4CCN(c5ccccc5Cl)CC4)c23)cc1	-1.1	-2.0	14.1	5.7
COc1cc(/C=N/N=C(N)N)ccc1OCc1ccc(Cl)cc1	7.6	10.5*	-27.9	-54.8
Cc1csc(=O)n1CC(=O)OC(C)C(=O)Nc1cccc(Cl)c1 (stereo not drawn)	-1.8	5.7	-14.0	9.2
CC(C)(C)c1cc(NC(=O)Nc2ccccc2)no1	6.2	11.3*	-43.7	-29.4
COc1ccc(OC)c(NC(=O)C2CCCN(S(=O)(=O)c3c(C)nn(C)c3C)C2)c1 (stereo not drawn)	-1.1	0.3	-0.7	6.0
Cc1ccc(NC(=S)NCCO)c(C)c1	-2.3	12.3*	13.9	9.7
CCOC(=O)C1=C(O)/C(=C/c2ccc(-c3ccccc3C(=O)O)o2)SC1=Nc1ccc(C)cc1	-1.0	12.7*	-14.1	5.1
Cc1ccc(-c2cc(-c3ccccc3)nc(NN)n2)cc1	-9.2	-8.9	32.7*	42.6*
CCN(CC(=O)Nc1c(F)cccc1F)C(=O)CC1CCCC1	-3.3	10.5*	-28.6	17.3
CCCCCCN(C(=O)CCl)c1ccccc1	52.9*	64.1*	-7.2	-270.9
CN(c1ccccc1)S(=O)(=O)c1cccc(C(=O)N2CCCCCC2)c1	-4.8	-1.0	16.7	23.4
O=C(CSc1nc(-c2ccccc2)cs1)Nc1nccs1	12.9	10.8*	-27.4	-70.0
CCCOC(=O)C(=O)NNc1ccccc1	0.0	2.2	-6.2	-0.2
CCCS(=O)(=O)N1CCCC(C(=O)NCCCOC(C)C)C1 (stereo not drawn)	-2.5	4.9	2.9	15.0
Cc1sc(NC(=O)CCS(=O)(=O)c2ccccc2)c(C#N)c1C	-0.8	0.2	-3.8	5.1
Cn1c2ccccc2c(=O)c2ccc(NCCc3cccs3)cc21	5.7	13.8*	-18.8	-34.8
CCOCCCNC(=O)/C(C#N)=C/c1ccc(Cl)c([N+](=O)[O-])c1	4.0	-2.5	4.6	-21.6
O=C1C(=O)N(CC(=O)N2CCCC2)c2ccccc21	-5.4	2.2	4.7	28.2
Cc1ccc2oc(=O)c3cnn(CC(=O)N4CCCc5ccccc54)c3c2c1	-1.0	14.1*	1.7	5.5
